This is part of a sample that, as a whole, favours compounds with a hit. Of some 83,000 tested, about 20% had one in any assay.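 Testing used 96-well plates and a 48-hour single-concentration exposure. Example: -40 means 40% of the starting cells died.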 The source made the active and inactive calls. How the source made its calls: active means growth percent below 10; inactive means the rest.
tested on: HL-60(TB) leukemia; assay: NCI-60 one-dose screen, 48 h (100 = growth as untreated, 0 = no growth, -100 = all killed); conditions: 10 µM unless noted

SMILES	growth
COc1cc(NC(C)CCCN)c2nc(C)ccc2c1OC (centres undefined)	-12.2% (active)
CSCCC(NC(=O)C(Cl)Cl)C(=O)O (centres undefined)	98.1% (inactive)
CC[C@H](Nc1nc(N)nc(C)c1C#N)c1nc2cccc(CN(C)c3ncc(C(=O)NO)cn3)c2c(=O)n1-c1ccccc1	0.763% (active)
CSc1ncc(C)c(Nc2ccc(Cl)cc2)n1	112% (inactive)
C=C(C)[C@H]1CC/C(C)=C/CC[C@]2(C)O[C@H]2CC/C(COC(=O)[C@@H](OC(C)=O)[C@H](NC(=O)c2ccccc2)c2ccccc2)=C\[C@@H]1O	91% (inactive)
O=c1cc(-c2nccc3c2[nH]c2ccccc23)c2cc(Cl)ccc2o1	0.737% (active)
C/C(=C\CCc1ccsc1)CC/C=C(\C)CCCN1CCN(CCO)CC1	-38.3% (active)
CCNC(=O)Nc1ncccc1OCc1ccc(F)cc1	95.5% (inactive)
NC(=O)N/N=C/c1ccc(Br)o1	95.8% (inactive)
C=CC(=O)Nc1ccc(Nc2nccc(-c3ccc(N4CCCC4)c(C#N)c3)n2)cc1	-71.8% (active)
S=C1SCN(Cc2ccccc2)CN1Cc1ccco1	32% (inactive)
COC(=O)[C@]12CC[C@@H](C(=O)/C=C/c3cccnc3)[C@@H]1[C@H]1CC[C@@H]3[C@@]4(C)C/C(=C/c5cccnc5)C(=O)C(C)(C)[C@@H]4CC[C@@]3(C)[C@]1(C)CC2	-30.2% (active)
CCOc1ccc(N=C(C)Nc2ccc(OCC)cc2)cc1	76.4% (inactive)
O=[N+]([O-])c1cccc(N=Cc2ccc3c(c2)OCO3)c1	98.5% (inactive)

Reference: PubChem BioAssay (NCI)
